# An excerpt weighted towards active compounds, which were near 2.9% of everything screened.
# ADAM17 inh – ADAM17 inhibitors, primary screen, biochemical, QFRET. Disintegrin and metalloproteinase domain-containing protein 17 (Homo sapiens), P78536. recombinant ADAM17, EDANS/DABCYL FRET peptide cleavage. inhibition, % at 6.95 µM. 0.83% of 370,000 active. AID 720648, 2013;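 active = inhibition above the mean of compounds lying between control limits plus 3 SD, set per campaign, cut at about 8.5% in these data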;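 note: 0% = DMSO-only wells as the low control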
# PLC-gamma1 inh – PLC-gamma1 enzyme inhibitors, primary screen, biochemical, fluorescence, purified enzyme; AID 720700, 2013; inhibition, % at 12.2 µM; fluorogenic substrate; 0.84% of 370,000 active; in the data active = inhibition above about 9.5%
# PLC-beta3 inh – human PLC-beta3 inhibitors, primary screen, biochemical, fluorescence; 0.18% of 370,000 active; AID 720704, 2013; 1-phosphatidylinositol 4,5-bisphosphate phosphodiesterase beta-3 (Homo sapiens), Q01970; inhibition, % at 12.2 µM; Purified PLC-beta3, fluorogenic substrate;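 note: 0% = median of compound wells on plate and 100% = full blocker control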
# proKLK7 act – proKLK7 zymogen activators, primary screen, biochemical, fluorescence intensity; Kallikrein-7 (Homo sapiens), P49862; purified proKLK7, EDANS-DABCYL substrate fluorescence; 100% is mature enzyme control, 0% vehicle; activation, % at 7 µM; 0.9% of 370,000 active; AID 652039, 2013;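 active = activation above the mean of all tested compounds plus 3 SD, computed per campaign excluding outliers beyond control limits, cut at about 13% in these data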
# ADAM10 inh – human ADAM10 inhibitors, primary screen, biochemical, QFRET, HTS | inhibition, % at 7 µM | 0.62% of 370,000 active | Disintegrin and metalloproteinase domain-containing protein 10 (Homo sapiens), O14672 | recombinant ADAM10, EDANS/DABCYL FRET peptide cleavage, 3 h | AID 720582, 2013;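 active = inhibition above a per-campaign cutoff equal to the mean of compounds falling between control-based bounds plus 3 SD, cut at about 20% in these data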;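 note: 0% = DMSO wells while the 100% control is not disclosed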
# PLCgamma1 ctr – PLC-gamma1 enzyme inhibitors, counter-screen for PLC-beta3 inhibitor project, biochemical, fluorescence; shares compounds with PLC-gamma1 inh; purified PLC-gamma1, fluorogenic substrate; inhibition, % at 12.3 µM; 3.1% of 3,300 active; AID 743258, 2014; in the data active = inhibition above about 9.5%
# PLCb3 confirm – PLC-beta3 inhibitor confirmation, biochemical, fluorescence, purified enzyme. shares compounds with PLC-gamma1 inh. fluorogenic substrate fluorescence. inhibition, % at 12.3 µM. 1% of 3,300 active
# * = called active by the depositor; i = inactive; . = no result given. Cut-off read from the data, not from the text of the source, unless noted: active = inhibition above about 11%; inactive = the rest.
SMILES,ADAM17 inh,PLC-gamma1 inh,PLC-beta3 inh,proKLK7 act,ADAM10 inh,PLCgamma1 ctr,PLCb3 confirm
CCOC(=O)N1CCN(C(=O)c2ccc3nc4ccc(Cl)cc4c(=O)n3c2)CC1,-260,i,i,-4,i,.,.
CC(=O)Nc1c(-c2ccc(F)cc2)nc2ncccn12,-304,i,i,12,i,.,.
Cc1cc(C)cc(NC(=O)C2(c3cccs3)CCOCC2)c1,0,9.8*,3,-1,1,-8,-12
O=C(CCCCCN1C(=O)C2C3C=CC(C3)C2C1=O)Nc1ccc2ncccc2c1 (stereo not drawn),-19,-108,-163,2,-61,.,.
COc1cc(O)c(C(CC(=O)N2CCC(C)CC2)c2ccc3c(c2)OCO3)c(OC)c1 (stereo not drawn),-3,-5,-1,.,-8,.,.
CC(=O)c1ccccc1OC(=O)CCN1C(=O)C2C3C=CC(C4CC34)C2C1=O (stereo not drawn),2,10*,2,0,12,-6,-1
COc1cc(NS(=O)(=O)c2ccc(NC(=S)NC(C)=O)cc2)nc(OC)n1,2,16*,14*,0,-1,-5,0
Cc1c(C(=O)NCc2ccc(C(F)(F)F)cc2)sc(=O)n1Cc1ccc(S(=O)(=O)N(C)C)cc1,1,1,1,0,7,.,.
O=C1Nc2ccccc2N(C(=O)c2ccc(-c3ccccc3)cc2)C1c1nc2ccccc2[nH]1 (stereo not drawn),-45,-166,-235,-84,-149,.,.
COCCn1c(-c2ccc(Br)cc2)nc2oc3cc(OC)ccc3c(=O)c2c1=O,-1,-1,-11,1,-2,.,.
O=C(CSc1nc2ccccc2[nH]1)Nc1cc(C(F)(F)F)ccc1N1CCOCC1,3,2,2,1,10,.,.
CCOc1ccc(NC(=O)CN(C)C(=O)CCCOc2ccc(Cl)c(C)c2)cc1OCC,7,9.6*,4,-1,17,-6,-5
COC(=O)CN1C(=O)C2(C(C#N)=C(N)Oc3n[nH]c(-c4cccs4)c32)c2ccccc21 (stereo not drawn),-2,4,-6,0,-1,.,.
CCOC(=O)C1(CC2CCCCO2)CCN(S(=O)(=O)c2c(C)nn(C)c2C)CC1 (stereo not drawn),4,13*,13*,-1,1,-6,-3
COc1cccc(C(c2c(C)[nH]n(-c3ccccc3)c2=O)c2c(C)[nH]n(-c3ccccc3)c2=O)c1OC,5,18*,7,1,1,-6,-4
C=COc1ccc(N2C(=O)c3ccccc3OC2C)cc1 (stereo not drawn),6,14*,-1,0,4,-3,-1
Nc1ccc(C(CC(=O)O)n2cccc2)cc1 (stereo not drawn),4,26*,14*,0,-2,-4,-3
CS(=O)(=O)N1CCN(c2ccccc2[N+](=O)[O-])CC1,3,15*,6,0,-4,-4,-1
CC(NC(=O)c1ccc([N+](=O)[O-])cc1Cl)C1CC2CCC1C2 (stereo not drawn),4,11*,7,-1,12,-3,0
COc1ccc(N2C(=O)C(Cl)=C(Nc3ccccc3OC)C2=O)cc1,9,9.5*,13*,1,16,-2,-2
COc1ccc(NC2CCCN(C(=O)CCc3cn[nH]c3)C2)cc1 (stereo not drawn),0,10*,-9,1,-11,-3,3
NC(Cc1ccc(C(F)(F)F)cc1)c1csc(Nc2cc(Oc3ccccc3)ncn2)n1 (stereo not drawn),-1,9.7*,-12,-1,-7,-4,-2
Cc1ccc(-n2c(SCC(=O)Nc3cccc4ccccc34)nnc2-c2ccccc2)cc1,2,1,0,0,-2,.,.
COC(=O)NCc1ccc(Cl)c(Cl)c1,4,12*,2,0,-5,-7,-3
CC(C)CCNC(=O)C(c1cccnc1)N(Cc1ccccc1)C(=O)Cn1nnc2ccccc21 (stereo not drawn),-2,0,1,0,2,.,.
SMILES,ADAM17 inh,PLC-gamma1 inh,PLC-beta3 inh,proKLK7 act,ADAM10 inh,PLCgamma1 ctr,PLCb3 confirm
CCCCCCCCN1C(=O)[C@@H](CC(=O)N2CCSCC2)C[C@@]2(C(=O)OC)C1=C[C@H](C(C)C)O[C@@H]2C1CC1,-2,3,-1,0,-4,.,.
O=C(N/N=C/C(Cl)=C/c1ccc([N+](=O)[O-])cc1)C(=O)Nc1cccc(C(=O)O)c1,5,13*,6,1,12,-22,-19
CS(=O)(=O)c1nc(-c2ccc(Br)cc2)n[nH]1,-3,18*,-6,0,2,15*,-4
CCOc1cc(/C=N/NC(=O)N/N=C/c2ccc(O)c(OCC)c2)ccc1O,-2,6,13*,0,8,4,-2
O=C(O)c1ccccc1-c1nc(-c2ccccc2)c(-c2ccccc2)[nH]1,-2,-41,-40,0,-13,.,.
O=C(NC(=S)NCc1ccco1)c1cccc(Cl)c1,5,-1,-9,0,4,.,.
CC(=O)c1c(C)nc2ccc([N+](=O)[O-])cc2c1-c1ccccc1,8,14*,5,0,14,0,2
O=S(=O)(c1ccc(F)c(F)c1)N1CCN(Cc2ccc3c(c2)OCO3)CC1,2,11*,4,1,8,0,0
CCCCCNC(=O)[C@@H]1CSC2c3ccccc3C(=O)N21 (stereo partly drawn),7,13*,8,1,6,-1,0
CC1CCN(CC(CS(=O)(=O)c2ccc([N+](=O)[O-])cc2)N2CCC(C)CC2)CC1 (stereo not drawn),-1,5,11*,0,11,-6,-4
Cc1ccc(S(=O)(=O)N2CCC(C(=O)Nc3nnc(C4CCCC4)s3)CC2)cc1,8,15*,7,0,0,-2,-1
O=C(NCc1ccccc1Cl)c1ccc(CS(=O)Cc2ccc(Cl)cc2)o1 (stereo not drawn),2,9.5*,-5,0,3,2,7
O=C(Nc1ccccc1)c1ccc(CN2CCc3ccccc3C2)cc1,-1,-6,-3,0,-3,.,.
O=C(NCc1ccccc1)C1c2ccccc2Oc2ccccc21,3,7,-3,0,4,.,.
COc1ccc(C(=S)N2CCNCC2)cc1,-1,1,4,0,-10,.,.
CC[C@H]1C=C[C@@H](C(=O)NS(=O)(=O)c2ccc(C)cc2)N(C(C)=O)C1,-5,41*,-15,0,-24,38*,-15
CCCS(=O)(=O)NC(=O)C1(C)CCN(C(=O)c2c(F)cccc2F)C1 (stereo not drawn),1,3,4,-1,2,.,.
Cc1nc(SCC(O)CCl)c([N+](=O)[O-])[nH]1 (stereo not drawn),5,11*,13*,1,4,0,2
OC(c1ccccc1)C1(c2ccccc2)CCN(Cc2ccccc2)CC1 (stereo not drawn),-3,4,1,0,2,.,.

# Bioassay records deposited in PubChem by The Scripps Research Institute Molecular Screening Center.
